SMN2 splice up – enhancers of SMN2 splice variant expression; HEK293 SMN2-luciferase splicing reporter, luminescence, 30-36 h; Potency, µM (series often up to 46.1 µM), for inactives: at the top dose activity change, positive = activation, actives largely listed as activators; 210,000 tested, 2.8% active; AID 1458; further: % of control where 0% means no effect; nearly all actives have a fitted effect of over 55% in size
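qHTS luciferase splicing reporter: luminescence rises when SMN2 exon 7 is included in transfected HEK293 cells. Compound exposure lasted 30-36 h at 37C, with 4.5 mM final sodium butyrate as control, followed by a ONE-Glo read.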
ELG1 DNA repair – blocks ELG1-dependent DNA repair in HEK293T cells; Potency, µM (series often up to 46.1 µM), without a hit: at the top dose activity change, negative = inhibition, most hits filed as inhibitors; HEK293T ELG1-luciferase reporter, luminescence, 16 h; DNA damage induced by 5-fluorouridine; 330,000 tested, 2.3% active; further: on the % scale 0 is the no-effect control and ±100 the full control effect; nearly all actives have a fitted effect of over 55% in size
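HEK293T cells expressing luciferase-tagged ELG1 (2,000/well) received 5-Fluorouridine plus compound or DMSO for 16 hr at 37 °C. Luciferase was read by ONE-Glo luminescence after 30 min at room temperature.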
ELG1 genotox – induces genotoxicity in HEK293T cells with luciferase-tagged ELG1; HEK293T ELG1-luciferase reporter, luminescence, 16 h; Potency, µM (top dose mostly 46 µM), for the others: at the highest dose activity change, positive = activation, hits mostly activators; 330,000 tested, 1.3% active; further: % of control where 0% means no effect; nearly all actives have a fitted effect of over 60% in size
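Quantitative HTS format in 1536-well plates. HEK293T ELG1-luciferase reporter cells receive test compound and are incubated 16 hr at 37 °C, 5% CO2; ONE-Glo added, 30 min room temperature, then luminescence read.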
FLuc counter – counter-screen for miR-21 project: firefly luciferase inhibitors or activators | 360,000 tested, 6.9% active | Potency, µM (titrated, usually from 57.5 µM), without a hit: at the top dose activity change, negative = inhibition, usual class: inhibitors | AID 588342 | purified FLuc, Km substrates, luminescence inhibition | P08659;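 further: plate controls were vehicle for no effect and reference inhibitor for full effect; nearly all actives have a fitted effect of over 55% in size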
Target sequence (P08659 whole entry, looked up): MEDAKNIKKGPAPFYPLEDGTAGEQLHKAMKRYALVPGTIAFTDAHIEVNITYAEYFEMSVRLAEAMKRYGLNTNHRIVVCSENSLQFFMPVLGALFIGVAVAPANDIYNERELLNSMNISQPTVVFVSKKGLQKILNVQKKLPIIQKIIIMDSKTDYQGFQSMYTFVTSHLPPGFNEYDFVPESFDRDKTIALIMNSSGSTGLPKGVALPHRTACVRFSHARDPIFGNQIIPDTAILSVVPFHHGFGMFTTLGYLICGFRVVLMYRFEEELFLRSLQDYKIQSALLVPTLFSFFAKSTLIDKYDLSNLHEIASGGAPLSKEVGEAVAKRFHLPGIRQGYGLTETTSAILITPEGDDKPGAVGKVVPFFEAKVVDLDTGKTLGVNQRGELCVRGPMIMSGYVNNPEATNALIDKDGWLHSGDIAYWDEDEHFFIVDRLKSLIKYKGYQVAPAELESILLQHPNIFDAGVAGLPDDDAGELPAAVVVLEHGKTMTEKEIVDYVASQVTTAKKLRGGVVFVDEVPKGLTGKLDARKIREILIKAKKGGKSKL
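Biochemical qHTS of compounds, final roughly 60 µM downward over six points, against 10 nM purified firefly luciferase using Km concentrations of substrates (10 uM D-luciferin, 10 uM ATP) in Tris acetate pH 7.5 buffer; luminescence output.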
Rab9 prom act – Rab9 promoter activation; Potency, µM (titrated, usually from 9.22 µM), inactives show at the highest dose activation, negative = inhibition, usual class: activators; Huh7 Rab9 promoter-luciferase reporter, luminescence, 24 h; 320,000 tested, 2.8% active; AID 485297; further: % of control where 0% means no effect; nearly all actives have a fitted effect of over 60% in size
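Promoter activation is measured as luciferase luminescence in Huh7 cells stably transfected with a Rab9 promoter–luciferase construct, following 24 h compound exposure at 37 °C and 10 min reagent incubation at ambient temperature.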
NPC1 promoter act – activators of NPC1 promoter; Huh7 NPC1 promoter luciferase reporter, 24 h; Potency, µM (doses to about 9.22 µM), inactives show top-dose activation, hits mostly activators; 320,000 tested, 2.4% active; further: % of control where 0% means no effect; nearly all actives have a fitted effect of over 60% in size
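Quantitative HTS used a cell-based reporter: Huh7 cells stably bearing the NPC1 promoter upstream of luciferase were treated with compounds for 24 h, and promoter activation was read as luminescence.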
Numbers without * were called inactive. Sampled rows, rich in hits. Any-hit rate of the full collection: about 9.2%. The call rests on the fitted dose curve; in most records, active means well fitted curve in the direction sought with a large enough effect; inconclusive means small, poorly fitted or top-dose-only effect, or another doubt; inactive means no such curve, though single readings can be large; an effect the other way counts as inactive or inconclusive. Potency means the concentration at half of the fitted maximal effect.

How did CC(C)c1ccccc1-n1c(SCC(=O)c2ccc3c(c2)NC(=O)CO3)nc2ccccc2c1=O do in these assays?
SMN2 splice up: -13.2%; ELG1 DNA repair: 5.17µM*; ELG1 genotox: -8.9%; FLuc counter: 2.7%; Rab9 prom act: -6.2%; NPC1 promoter act: -11.6%

What do the screens show for `c1ccc(C2=NNC(c3ccccn3)=NN2)nc1`?
ELG1 DNA repair: inconclusive; ELG1 genotox: inconclusive; FLuc counter: 3.38µM*; Rab9 prom act: 0.708µM*; NPC1 promoter act: 3.55µM*

Results for Cc1ccc(-n2ncc3c(N4CCN(C)CC4)ncnc32)cc1 ?
FLuc counter: 3.01µM*

What do the screens show for `CCn1c(SCc2nc3ccccc3s2)nnc1-c1ccccc1`?
SMN2 splice up: -3.3%; ELG1 DNA repair: inconclusive; ELG1 genotox: 13µM*; FLuc counter: 15.1µM*; Rab9 prom act: 1.0%; NPC1 promoter act: 3.1%

How did O=C(NNC(=O)C(O)(c1ccccc1)c1ccccc1)C1CC1 do in these assays?
SMN2 splice up: -5.5%; ELG1 DNA repair: -1.3%; ELG1 genotox: -1.1%; FLuc counter: -0.8%; Rab9 prom act: -5.5%; NPC1 promoter act: -1.5%

Results for O=[N+]([O-])c1c(Nc2ccccc2O)cc(Cl)c2nonc12 ?
ELG1 DNA repair: 25.9µM*; ELG1 genotox: -16.7%; FLuc counter: -19.5%; Rab9 prom act: -29.3%; NPC1 promoter act: -44.0%

How did Cc1cccc(-n2c3nc(=O)n(C)c(=O)c-3cc3ccc(Cl)cc32)c1C do in these assays?
SMN2 splice up: -7.2%; FLuc counter: -6.1%

What do the screens show for `C=CCn1c(CC(=O)OC)csc1=Nc1ccc(C(C)=O)cc1`?
SMN2 splice up: -14.7%; ELG1 DNA repair: inconclusive; ELG1 genotox: 7.2%; FLuc counter: inconclusive; Rab9 prom act: -5.9%; NPC1 promoter act: inconclusive

How did CN(C(=O)Cn1cnc([N+](=O)[O-])n1)C1CCCCC1 do in these assays?
ELG1 DNA repair: 3.8%; ELG1 genotox: -0.1%; FLuc counter: 1.7%; Rab9 prom act: 3.3%; NPC1 promoter act: -0.6%

What do the screens show for `C/C(=N/Nc1nc(C)cc(C)n1)c1ccc(Br)cc1`?
ELG1 DNA repair: inconclusive; ELG1 genotox: -13.1%; FLuc counter: -3.5%; Rab9 prom act: -13.7%; NPC1 promoter act: 0.4%

How did CC1CCN(C(=O)c2cc(-c3ccco3)on2)CC1 do in these assays?
ELG1 DNA repair: inconclusive; ELG1 genotox: 16.4µM*; FLuc counter: 13.5µM*; Rab9 prom act: 2.82µM*; NPC1 promoter act: 1.78µM*

Results for Cc1ccc(N/N=C/c2ccncc2)cc1 ?
ELG1 DNA repair: inconclusive; ELG1 genotox: inconclusive; FLuc counter: 12µM*; Rab9 prom act: 3.16µM*; NPC1 promoter act: inconclusive

Results for CC(=O)Oc1ccc2c(=O)oc(-c3ccccc3C)nc2c1 ?
ELG1 DNA repair: 5.4%; ELG1 genotox: -0.2%; FLuc counter: 19µM*; Rab9 prom act: 0.2%; NPC1 promoter act: -2.0%

How did Cc1ccc(Nc2nnc(SCC(=O)Nc3cccnc3Cl)s2)cc1C do in these assays?
SMN2 splice up: 18.2%; ELG1 DNA repair: -2.9%; ELG1 genotox: 6.0%; FLuc counter: 1.07µM*; Rab9 prom act: -8.5%; NPC1 promoter act: -3.8%

What do the screens show for `c1ccc2c(-c3ccncc3)c[nH]c2c1`?
SMN2 splice up: 0.3%; ELG1 DNA repair: 20.6µM*; ELG1 genotox: -8.5%; FLuc counter: -15.1%; Rab9 prom act: 3.7%; NPC1 promoter act: 1.4%

Results for O=C(c1cn(-c2ccccc2)nc1-c1cccs1)N1CCN(c2ccccn2)CC1 ?
SMN2 splice up: -35.7%; ELG1 DNA repair: inconclusive; ELG1 genotox: -18.1%; FLuc counter: 3.79µM*; Rab9 prom act: 2.9%; NPC1 promoter act: -3.6%

Results for COc1ccccc1N1CCN(c2ncnc3c2oc2ccccc23)CC1 ?
ELG1 DNA repair: inconclusive; ELG1 genotox: inconclusive; FLuc counter: 26.9µM*; Rab9 prom act: -20.2%; NPC1 promoter act: -24.4%

How did Cc1cc(C)c(C(=O)CSc2nc3ccccc3c(=O)[nH]2)cc1C do in these assays?
SMN2 splice up: -26.5%; ELG1 DNA repair: inconclusive; ELG1 genotox: -1.9%; FLuc counter: -9.5%; Rab9 prom act: -5.7%; NPC1 promoter act: -13.3%

What do the screens show for `Cc1cc(NC(=O)c2cccs2)ncc1NC(=O)C(C)C`?
ELG1 DNA repair: inconclusive; ELG1 genotox: -3.0%; FLuc counter: 15.1µM*; Rab9 prom act: 2.24µM*; NPC1 promoter act: 1.78µM*

How did Cc1ccccc1/C=N/NC(=O)c1sccc1C do in these assays?
SMN2 splice up: 10µM*; ELG1 DNA repair: inconclusive; ELG1 genotox: 18.4µM*; FLuc counter: 1.51µM*; Rab9 prom act: 2.24µM*; NPC1 promoter act: inconclusive

How did Cn1nc(NC(=O)CC(C)(C)CC(=O)O)c2ccccc21 do in these assays?
ELG1 DNA repair: 12.4%; ELG1 genotox: -0.3%; FLuc counter: -2.7%; Rab9 prom act: 1.3%; NPC1 promoter act: 2.0%

How did C#CCNC(=O)C1=C[C@H](c2cn(C(C)=O)c3ccccc23)[C@@H](CCCO)[C@H](OCC)O1 do in these assays?
ELG1 DNA repair: 11.6%; ELG1 genotox: 7.9%; FLuc counter: -0.6%; Rab9 prom act: 3.4%; NPC1 promoter act: -2.7%

How did Cc1ccc(O)c(Nc2c3ccccc3nc3ccccc23)c1 do in these assays?
ELG1 DNA repair: 8.2µM*; ELG1 genotox: -9.3%; FLuc counter: inconclusive; Rab9 prom act: -0.2%; NPC1 promoter act: -1.8%

How did COc1ccc(C)cc1NC(=O)Nc1cccc(OCc2cc(=O)n3ccc(C)cc3n2)c1 do in these assays?
FLuc counter: 2.69µM*

How did Cc1c(CCC(=O)N2CCC(C(=O)O)(c3ccccc3)CC2)c(=O)oc2cc3oc4c(c3cc12)CCCC4 do in these assays?
ELG1 DNA repair: 32.4%; ELG1 genotox: 8.8%; FLuc counter: 13.5µM*; Rab9 prom act: 4.2%; NPC1 promoter act: 12.1%

What do the screens show for `Cc1ccc(CNC(=O)NCc2ccccc2)cc1`?
SMN2 splice up: inconclusive; ELG1 DNA repair: inconclusive; ELG1 genotox: 7.8%; FLuc counter: inconclusive; Rab9 prom act: 4.2%; NPC1 promoter act: 22.6%

Results for CC(=O)Nc1ccc(NC(=O)c2ccco2)cc1 ?
SMN2 splice up: 17.8µM*; ELG1 DNA repair: inconclusive; ELG1 genotox: inconclusive; FLuc counter: inconclusive; Rab9 prom act: inconclusive; NPC1 promoter act: 21.8%
